Potency and affinity values are given separately. Records with an inconclusive call do not appear. Where a call stands in place of a potency, no number is given. Calls of active or inactive are those of the source. How the calls were made is not given here.
Experiment: general cell-killing toxicity readout – plate reader, dry powder samples, cytotoxicity control for PAX8 inhibitor project, dose response (AID 743021)
Conditions: cell line, non-specific cytotoxicity counter-screen; series mostly up to 35 µM

Row | Structure (SMILES) | outcome
1 | CC(=O)c1cccc(-c2csc3ncnc(Sc4nnnn4C)c23)c1 | inactive
2 | O=C(Nc1cccc(Cl)c1)Nc1csc([N+](=O)[O-])c1 | inactive
3 | COc1cc(/C=N/NC(=O)c2ccc(CN3C(=O)c4cccc5cccc3c45)cc2)cc(OC)c1O | inactive
4 | O=C(NCc1cccnc1)/C(=C\c1ccc(-c2ccc(Cl)c(Cl)c2)o1)S(=O)(=O)c1ccccc1 | inactive
5 | C=C1C(=O)O[C@@H]2[C@H]1CC[C@H](C)[C@]1(O)CCC(=O)[C@@]21C | inactive
6 | Cc1ccc(-c2cn3cc(C)ccc3n2)cc1 | inactive
7 | C[C@@H]1CCCCO[C@H](CN(C)Cc2ccncc2)[C@H](C)CN([C@@H](C)CO)C(=O)c2cc(NC(=O)NC3CCCCC3)ccc2O1 | inactive
8 | O=C(Nc1nc(-c2cccs2)c(-c2cccs2)s1)C1(c2ccccc2)CC1 | inactive
9 | N#Cc1ccc(NC(=O)COC(=O)C2CCC2)cc1 | inactive
10 | O=C(NCC1CCCO1)C(=Cc1cccc([N+](=O)[O-])c1)C(=O)NCC1CCCO1 (stereo not given) | inactive
11 | Cn1c(CCN2CCN(c3ccccn3)CC2)nc2cc(NS(=O)(=O)c3ccc(Cl)cc3)ccc21 | inactive
12 | CCN(CC)c1ccc(C(NC(=O)C(C)C)c2ccc3cccnc3c2O)cc1 (stereo not given) | inactive
13 | COc1ccc(COC(=O)c2cc([N+](=O)[O-])ccc2N2CCOCC2)cc1F | inactive
14 | CC(=O)N1CCN(c2ccc(NC(=O)c3ccc([N+](=O)[O-])o3)cc2Cl)CC1 | inactive
15 | O=C(CCCN1C(=O)/C(=C/c2cccc(Br)c2)SC1=S)Nc1cccnc1 | inactive
16 | O=C(Nc1cccc(F)c1)N1CCCCN2[C@@H](CO)[C@H](c3ccc(C#Cc4ccccc4)cc3)[C@@H]2C1 | inactive
17 | Cc1ccc(C)c(N2CCN(C(=O)CCCCCn3c(=S)[nH]c4ccc(N5CCOCC5)cc4c3=O)CC2)c1 | inactive
18 | O=C1c2ccccc2C(=O)c2[nH]c(=O)[nH]c21 | inactive
19 | Cc1noc(/C=C/c2ccco2)c1S(=O)(=O)N1CCC(C(=O)NC(C)c2ccccc2)CC1 (stereo not given) | inactive
20 | O=C(NCCC1CCCCN1S(=O)(=O)c1ccc(Cl)cc1)C(=O)NCc1ccncc1 (stereo not given) | inactive

Row | Structure (SMILES) | outcome
21 | O=C(Nc1ccc([N+](=O)[O-])cn1)c1cc(-c2cccc(Br)c2)nc2ccccc12 | inactive
22 | CN(CCc1cn[nH]c1)Cc1nc(C(c2ccccc2)c2ccccc2)no1 | inactive
23 | O=C(Nc1cccc(C2=NCCN2)c1)Nc1cccc(C2=NCCN2)c1 | inactive
24 | CCCCCCN1C[C@@H](n2cc(-c3ccc(F)cc3)nn2)[C@H](O)C[C@@H]1c1ccc(Cl)cc1 | inactive
25 | Cn1nnnc1Sc1ncnc2scc(-c3cccc(C(F)(F)F)c3)c12 | inactive
26 | O=C(Nc1cccc(NC(=O)c2ccccc2Cl)c1)c1ccc([N+](=O)[O-])o1 | inactive
27 | C[C@@H]1CCCCO[C@@H](CN(C)Cc2ccc3c(c2)OCO3)[C@H](C)CN([C@@H](C)CO)C(=O)c2cc(NC(=O)Nc3ccc(C(F)(F)F)cc3)ccc2O1 | inactive
28 | CCSc1nc(-c2ccccc2)nc(C(Cl)Cl)n1 | inactive
29 | CN(C)N=Nc1nc[nH]c1C(N)=O | inactive
30 | COc1ccc(C(=O)c2cc([N+](=O)[O-])ccc2N2CCOCC2)cc1 | inactive
31 | CN(Cc1ccccc1)N=Nc1nc[nH]c1C(N)=O | inactive
32 | C=C1C2(C(=O)Nc3ccc(SC(F)F)cc3)CCC(C2)C1(C)C (stereo not given) | inactive
33 | C[C@H](O)C#Cc1ccc2c(c1)O[C@H](CN(C)Cc1ccc(-c3ccccc3)cc1)[C@@H](C)CN([C@@H](C)CO)S2(=O)=O | inactive
34 | COc1ccc(NC(=O)C(Sc2nnc(-c3ccncc3)n2-c2ccccc2C)c2ccccc2)cc1Cl (stereo not given) | inactive
35 | Cc1ccc(NC(=O)c2ccc([N+](=O)[O-])s2)cc1S(=O)(=O)N1CCOCC1 | inactive
36 | CCCCNC(=O)C(Sc1ccccc1)c1ccccc1 (stereo not given) | inactive
37 | CCN(CC)CC(C)(C)C(=O)/C=C/c1ccc(/C=C/C(=O)C(C)(C)CN(CC)CC)cc1 | inactive
38 | COC(C(=O)C(O)C(C)O)C1Cc2cc3cc(OC4CC(OC5CC(O)C(O)C(C)O5)C(O)C(C)O4)c(C)c(O)c3c(O)c2C(=O)C1OC1CC(OC2CC(OC3CC(O)C(OC)C(C)O3)C(O)C(C)O2)C(O)C(C)O1 (stereo not given) | inactive
39 | O=C(CCc1ccc(S(=O)(=O)NCc2ccccc2)cc1)NCc1ccco1 | inactive
40 | CC(=O)OC(C)(C)/C=C/C(=O)[C@](C)(O)C1[C@H](O)C[C@@]2(C)C3CC=C4C(C=C(O[C@@H]5O[C@H](CO)[C@@H](O)[C@H](O)[C@H]5O)C(=O)C4(C)C)[C@]3(C)C(=O)C[C@]12C (stereo not given in full) | inactive

From PubChem BioAssay
